One experiment deals with T1, Optix (Drosophila melanogaster, UniProt Q95RW8 139-229).
T1 sequence: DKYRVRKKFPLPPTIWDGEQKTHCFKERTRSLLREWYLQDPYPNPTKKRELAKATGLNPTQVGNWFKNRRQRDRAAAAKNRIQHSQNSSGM
Description: FP; 33 mM phosphate pH 7.0, 90 mM NaCl, 0.01% Tween 20, 0.1 mM DTT, 0.5% agarose; room temperature. The note with it: tags: N-GST (pGEX-6P-1, kept); dsDNA, one strand shown.
Turning to AGAGTGATGGCT, the binding signal was 127 Kd / Kd of best base at the position. Still for that read-out and setting: the result for GGAGTGATAGCT reads 2.35 Kd / Kd of best base at the position; that for AGAGCGATAGCT, 6.46 Kd / Kd of best base at the position; that for AGAGTCATAGCT, 51.6 Kd / Kd of best base at the position. In the case of AGAGAGATAGCT, the binding signal is 9.88 Kd / Kd of best base at the position. On to AGAGTGATACCT, for which the binding signal was 2.57 Kd / Kd of best base at the position. For the sequence TGAGTGATAGCT, the binding signal is 4.48 Kd / Kd of best base at the position. On the same count and under the same terms, the result for AGAGTGATAGCC reads 4.04 Kd / Kd of best base at the position; that for AGAATGATAGCT, 6.11 Kd / Kd of best base at the position. Same read-out and setting: then AGAGTGATAGTT, with 5.68 Kd / Kd of best base at the position. On to AGAGTGATAGCG, for which the binding signal is 7.84 Kd / Kd of best base at the position. On the same count and under the same terms, then AAAGTGATAGCT, with 1.14 Kd / Kd of best base at the position. Still for that read-out and setting: the result for AGACTGATAGCT reads 1.06 Kd / Kd of best base at the position.

Regarding AGATTGATAGCT, the binding signal was 6.38 Kd / Kd of best base at the position. Same read-out and setting: the result for AGTGTGATAGCT reads 6.5 Kd / Kd of best base at the position. Turning to AGAGTTATAGCT, the binding signal was 25 Kd / Kd of best base at the position.

As to AGAGTGCTAGCT, the binding signal is 95.1 Kd / Kd of best base at the position. Same read-out and setting: the result for AGGGTGATAGCT reads 5.49 Kd / Kd of best base at the position; that for AGAGGGATAGCT, 8.18 Kd / Kd of best base at the position.

Take AGAGTAATAGCT: the binding signal was 23.7 Kd / Kd of best base at the position.

Regarding AGAGTGATCGCT, the binding signal was 9.37 Kd / Kd of best base at the position. For the sequence AGAGTGTTAGCT, the binding signal is 34.8 Kd / Kd of best base at the position. The same measure, in the same setting: the result for AGCGTGATAGCT reads 4.94 Kd / Kd of best base at the position; that for AGAGTGATAGGT, 4.85 Kd / Kd of best base at the position.

Regarding AGAGTGATAGCA, the binding signal was 5.73 Kd / Kd of best base at the position. The same measure, in the same setting: the result for AGAGTGAGAGCT reads 35.9 Kd / Kd of best base at the position; that for ACAGTGATAGCT, 3.68 Kd / Kd of best base at the position. Same read-out and setting: the result for AGAGTGAAAGCT reads 1670 Kd / Kd of best base at the position; that for AGAGTGATATCT, 3.39 Kd / Kd of best base at the position. On the same count and under the same terms, then AGAGTGGTAGCT, with 39.7 Kd / Kd of best base at the position; and AGAGTGATAACT, with 12.1 Kd / Kd of best base at the position; and ATAGTGATAGCT, with 1.01 Kd / Kd of best base at the position. As to CGAGTGATAGCT, the binding signal was 5.01 Kd / Kd of best base at the position.

A further experiment deals with D (Drosophila melanogaster, UniProt Q24533 127-229). The experiment is described as above. The note with it: tags: N-GST (pGEX-6P-1, kept); dsDNA, one strand shown.
D, sequence (Q24533 127-229): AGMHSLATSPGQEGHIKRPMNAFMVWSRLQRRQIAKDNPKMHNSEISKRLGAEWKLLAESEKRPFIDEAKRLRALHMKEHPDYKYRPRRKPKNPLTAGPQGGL
For the sequence GACCATTGTGCTTG, the binding signal was 11.9 Kd / Kd of best base at the position. Still for that read-out and setting: the result for GACCATCGTTCTTG reads 34.5 Kd / Kd of best base at the position. On the same count and under the same terms, the result for GACCATTGTTCCTG reads 3.75 Kd / Kd of best base at the position; that for GACCATTGTTCTGG, 1.95 Kd / Kd of best base at the position.

As for GACCATAGTTCTTG, the binding signal is 40.3 Kd / Kd of best base at the position.

In the case of GACCACTGTTCTTG, the binding signal was 40.3 Kd / Kd of best base at the position.
